The test system of this experiment is Potassium Channel [KATP]. The experiment in a line: CYP450 and receptor off-target profile – biochemical, Ricerca HitProfilingScreen, selectivity assay for S1P4 agonist project, late-stage follow-up (AID 504400). Conditions: Ricerca radioligand binding/enzyme panel plus CYP450, at 10 µM, active compounds read high.

A number with no mark means an inactive call. No rule for the calls is given here.

For `Clc1ccc(OCCOc2ccc(Br)nc2Br)c(Cl)c1`, the inhibition was 20%.
